The source of these data is PubChem BioAssay.

Experiment [1] can be described thus: yeast TOR pathway RPL19A-GFP modulators, primary screen, cell-based, S. cerevisiae, multiplex flow cytometry (AID 1862; in the data active = percent of DMSO control GFP below about 86%;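 note: lower values mimic rapamycin by blocking the RPL19A rise seen in DMSO cells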). Conditions: S. cerevisiae RPL19A-GFP strain, flow cytometry fluorescence, 3 h; at 10 µM; stronger effect = lower value. A general note: A flow cytometer gives signals particle by particle.
Experiment [2] in a line: modulators of MEP2-GFP levels in yeast, primary screen, S. cerevisiae, multiplex flow cytometry (AID 1867;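 active = GFP response, as percent of the DMSO control, above the screen-wide mean plus 3 SD, about 139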;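 note: median GFP channel fluorescence of barcode-gated MEP2-GFP cells measured by flow cytometry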). Conditions: S. cerevisiae MEP2-GFP strain, 3 h, at 10 µM, stronger effect = higher value, 100% means same as DMSO wells.
Experiment [3] can be described thus: modulators of CIT2-GFP expression in yeast, primary screen, S. cerevisiae, GFP fusion, multiplex flow cytometry (AID 1870).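 Note: barcoded CIT2-GFP strain pooled with four other GFP strains with rapamycin as positive control; median GFP fluorescence per well over plate mean of DMSO wells so 100% = DMSO.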 The following applies: 3 h, at 10 µM, stronger effect = higher value.
A short description of experiment [4]: modulators of LAP4-GFP expression in yeast, primary screen, S. cerevisiae, multiplex flow cytometry (AID 1873;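 active = GFP signal, as percent of the solvent control, above the screen mean plus 3 SD, about 149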). Conditions: 3 h, at 10 µM, stronger effect = higher value.
Experiment [5] can be described thus: modulators of AGP1-GFP expression in yeast TOR pathway, primary screen, cell-based, multiplex flow cytometry, S. cerevisiae (AID 1887;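 active = GFP signal above the screen-wide mean plus 3 SD, that is over about 124.5% of the solvent control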;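 note: AGP1-GFP fusion strain of S. cerevisiae within a five-strain barcoded multiplex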). Conditions: 3 h, at 10 µM, stronger effect = higher value.
Experiment [6] can be described thus: inhibitors of CD8+ T cell-vesicle binding, pilot screen, LFA-1/ICAM-1 modulator project, MLPCN validation set, flow cytometry (AID 2523;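 active = response below a set limit, under 55% cells CD8-positive and vesicle-bound, and CD8 cells' 90th-percentile brightness under 279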;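 for vesicle binding response: mean PE anti-B7-1 fluorescence of CD8+ cells relative to row control; 100% = QL9-loaded vesicles with DMSO vehicle in the same plate row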). The following applies: 2C mouse CD8+ T cells, at 7 µM, stronger effect = lower value; double positive events: measured here: CD8+/vesicle+ event percentage.
Experiment [7] deals with Integrin beta-1 (Homo sapiens) + Integrin alpha-4 (Homo sapiens) (UniProt P13612+P05556). The experiment can be described thus: inhibition of HUTS-21 binding to VLA-4, pilot screen, VLA-4 allosteric modulator project, U937 cells, HUTS-21 mAb, flow cytometry, validation set (AID 2674;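 active = inhibition above 50%, about 3 SD of the validation set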;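 note: antibody binding induced by the VLA-4 ligand LDV present at three times its Kd; 0% = LDV ligand with antibody and no compound and 100% = antibody without LDV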). Conditions: HUTS-21 LIBS mAb binding, at 6.7 µM, stronger effect = higher value, binding induced by LDV ligand.
Integrin beta-1 (Homo sapiens) + Integrin alpha-4 (Homo sapiens), sequence (P05556 whole entry, looked up): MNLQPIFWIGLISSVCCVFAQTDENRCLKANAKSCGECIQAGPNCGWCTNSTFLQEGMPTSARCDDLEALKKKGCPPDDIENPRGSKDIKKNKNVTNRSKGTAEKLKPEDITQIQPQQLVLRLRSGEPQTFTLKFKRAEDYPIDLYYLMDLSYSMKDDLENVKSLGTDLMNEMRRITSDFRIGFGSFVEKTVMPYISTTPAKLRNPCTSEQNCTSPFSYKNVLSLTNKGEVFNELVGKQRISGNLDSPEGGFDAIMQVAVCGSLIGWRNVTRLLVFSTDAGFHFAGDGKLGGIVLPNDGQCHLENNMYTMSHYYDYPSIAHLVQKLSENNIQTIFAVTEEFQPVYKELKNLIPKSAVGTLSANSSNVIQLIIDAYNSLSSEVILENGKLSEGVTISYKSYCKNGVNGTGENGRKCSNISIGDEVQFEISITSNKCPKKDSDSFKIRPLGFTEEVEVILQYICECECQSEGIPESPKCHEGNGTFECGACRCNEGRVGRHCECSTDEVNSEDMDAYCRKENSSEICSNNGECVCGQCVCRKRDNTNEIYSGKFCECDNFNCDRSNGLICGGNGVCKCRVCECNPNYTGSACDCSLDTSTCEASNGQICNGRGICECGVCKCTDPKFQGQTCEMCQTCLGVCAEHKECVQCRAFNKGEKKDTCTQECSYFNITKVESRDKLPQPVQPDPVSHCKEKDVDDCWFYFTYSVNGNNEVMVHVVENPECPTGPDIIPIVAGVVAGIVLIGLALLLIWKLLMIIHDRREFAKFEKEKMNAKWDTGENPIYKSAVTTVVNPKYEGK
Integrin beta-1 (Homo sapiens) + Integrin alpha-4 (Homo sapiens), sequence (P13612 whole entry, looked up): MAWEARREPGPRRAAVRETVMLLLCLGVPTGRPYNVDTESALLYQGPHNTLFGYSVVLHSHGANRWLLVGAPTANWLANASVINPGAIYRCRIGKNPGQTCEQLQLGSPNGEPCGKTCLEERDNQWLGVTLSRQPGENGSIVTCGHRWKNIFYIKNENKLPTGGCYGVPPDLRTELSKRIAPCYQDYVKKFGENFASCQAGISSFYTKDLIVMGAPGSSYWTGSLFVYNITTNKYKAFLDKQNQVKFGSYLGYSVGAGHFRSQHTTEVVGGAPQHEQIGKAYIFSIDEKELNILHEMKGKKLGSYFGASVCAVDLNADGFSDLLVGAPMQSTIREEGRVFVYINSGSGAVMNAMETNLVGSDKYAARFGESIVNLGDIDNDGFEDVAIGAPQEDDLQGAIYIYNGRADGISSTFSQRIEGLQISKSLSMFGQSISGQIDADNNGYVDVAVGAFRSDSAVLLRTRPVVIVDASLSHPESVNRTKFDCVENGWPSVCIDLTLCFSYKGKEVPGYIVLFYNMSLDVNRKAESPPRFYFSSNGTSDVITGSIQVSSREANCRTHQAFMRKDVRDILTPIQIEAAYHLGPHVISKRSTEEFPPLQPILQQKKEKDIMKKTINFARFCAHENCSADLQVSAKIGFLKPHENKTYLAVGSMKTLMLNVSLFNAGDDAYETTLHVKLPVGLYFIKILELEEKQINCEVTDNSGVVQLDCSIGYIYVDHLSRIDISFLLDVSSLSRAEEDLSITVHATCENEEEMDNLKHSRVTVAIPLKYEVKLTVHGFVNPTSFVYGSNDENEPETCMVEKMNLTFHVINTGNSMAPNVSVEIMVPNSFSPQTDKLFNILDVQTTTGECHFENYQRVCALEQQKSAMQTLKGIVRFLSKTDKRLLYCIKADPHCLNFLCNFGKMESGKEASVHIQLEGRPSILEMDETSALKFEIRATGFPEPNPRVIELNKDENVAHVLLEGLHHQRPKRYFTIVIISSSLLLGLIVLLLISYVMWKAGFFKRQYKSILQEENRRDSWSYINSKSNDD

Experiment [8] in a line: superoxide lowering in aged yeast cells, pilot screen, validation compound set (AID 2706;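 active = superoxide response below 65% of plate, a cut near 3 SD across the whole screen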;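 note: yeast exposed to compound for one week at 30 degrees C before staining; 100% = mean of all compound wells on the same plate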). The following applies: S. cerevisiae aging, superoxide DHE fluorescence; at 10 µM; stronger effect = lower value.
Experiment [9] concerns the target Beta-adrenergic receptor kinase 1 (Homo sapiens) (UniProt P25098). As to the kind of experiment: GRK2 binders displacing RNA aptamer, biochemical, validation, human GRK2, bead flow cytometry (AID 488806;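 active = aptamer binding inhibition above 30%, about 3 SD of noise from non-fluorescent compounds; inactive = inhibition at or below 30%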). The following applies: bead-bound GRK2, FAM-aptamer displacement, at 10 µM, stronger effect = higher value.
In experiment [10] the target is Beta-2 adrenergic receptor (Homo sapiens) (UniProt P07550). The experiment can be described thus: beta2AR agonists driving receptor internalization, pilot screen, cell-based, FAP fluorogen, flow cytometry, validation set (AID 504459;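 active = percent response above 42, roughly 3 SD of non-fluorescent test compounds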;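 note: agonist-driven loss of surface beta2AR via internalization measured by FAP dye flow cytometry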). The following applies: Am2.2-beta2AR cells, FAP surface receptor flow cytometry; at 10 µM; stronger effect = higher value.
Beta-2 adrenergic receptor (Homo sapiens), sequence (P07550 whole entry, looked up): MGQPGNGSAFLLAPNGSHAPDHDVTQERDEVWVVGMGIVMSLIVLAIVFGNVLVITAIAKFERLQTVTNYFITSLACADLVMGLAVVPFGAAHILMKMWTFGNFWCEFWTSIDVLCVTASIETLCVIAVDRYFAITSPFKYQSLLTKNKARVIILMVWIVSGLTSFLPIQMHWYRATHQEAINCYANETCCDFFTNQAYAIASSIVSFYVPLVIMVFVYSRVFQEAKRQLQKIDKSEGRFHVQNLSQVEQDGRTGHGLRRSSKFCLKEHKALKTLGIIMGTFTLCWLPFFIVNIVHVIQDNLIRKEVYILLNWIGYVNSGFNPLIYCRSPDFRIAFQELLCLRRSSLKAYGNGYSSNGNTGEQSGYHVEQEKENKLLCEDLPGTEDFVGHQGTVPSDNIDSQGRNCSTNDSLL
Experiment [11] concerns the target AP-2 complex subunit beta (Homo sapiens) (UniProt P63010). As to the kind of experiment: inhibitors of arrestin peptide binding to AP2, pilot screen, biochemical, validation set, GST-AP2 beads, flow cytometry (AID 504541;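 active = inhibition above 54%, about 3 SD of non-fluorescent compounds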;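 note: AP2 carries R879A mutation and is captured from E. coli lysate; bead-bound FITC arrestin peptide fluorescence measuring arrestin peptide binding to AP2; 0% = DMSO wells and 100% = excess unlabeled arrestin peptide control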). The following applies: FITC arrestin peptide, at 10 µM, stronger effect = higher value, AP2 beta2 appendage fragment, R879A mutant.
Experiment [12] can be described thus: yeast V-ATPase proton transport modulators, S. cerevisiae, pHLuorin, HTS validation (AID 504600; in the data active = response above about 15%;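 note: plate controls were DMSO for no effect and reference compound for full effect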). The following applies: S. cerevisiae pHLuorin cytosolic pH, at 10 µM, stronger effect = higher value.
The test system of experiment [13] is anti-desmoglein-3 scFv antibody binding to human DSG3. The experiment can be described thus: inhibitors of anti-DSG3 scFv binding to DSG3, pilot screen, biochemical, validation compound set, bead-based, flow cytometry (AID 588368;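 active = binding below the plate cutoff, the plate median minus 3 SD, with a reading above zero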;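 note: signal is the median channel fluorescence of bead-bound GFP antibody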). Conditions: Protein G beads, DSG3-Fc, scFv-GFP binding, at 10 µM, stronger effect = lower value.
Experiment [14] in a line: inhibitors of fungal efflux pumps CDR1, CDR2, MDR1, pilot screen, validation compound set, multiplex, phenotypic (AID 588506;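 active = efflux inhibition above 0.42, the validation set average plus 4 SD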;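 note: Nile Red retained in cells so higher fluorescence means more efflux inhibition; 0 = negative control wells and 1 = enniatin B 25 µM full block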). Conditions: S. cerevisiae pump-expressing triplex, Nile Red efflux flow cytometry; at 10 µM; stronger effect = higher value; the pumps come from Candida albicans.
The target in experiment [15] is ATP-binding cassette sub-family B member 6 (Homo sapiens) (UniProt Q9NP58). As to the kind of experiment: ABCB6 transporter inhibitors, pilot screen, K562-ABCB6 cells, flow cytometry, validation set (AID 588550;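 active = inhibition above the screen-wide mean plus 3 SD, about 51%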;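 note: 0% = DMSO wells and 100% = benzethonium chloride 70 µM positive control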). Conditions: K562-ABCB6 porphyrin accumulation, 1 h, at 10 µM, stronger effect = higher value.
ATP-binding cassette sub-family B member 6 (Homo sapiens), sequence (Q9NP58 whole entry, looked up): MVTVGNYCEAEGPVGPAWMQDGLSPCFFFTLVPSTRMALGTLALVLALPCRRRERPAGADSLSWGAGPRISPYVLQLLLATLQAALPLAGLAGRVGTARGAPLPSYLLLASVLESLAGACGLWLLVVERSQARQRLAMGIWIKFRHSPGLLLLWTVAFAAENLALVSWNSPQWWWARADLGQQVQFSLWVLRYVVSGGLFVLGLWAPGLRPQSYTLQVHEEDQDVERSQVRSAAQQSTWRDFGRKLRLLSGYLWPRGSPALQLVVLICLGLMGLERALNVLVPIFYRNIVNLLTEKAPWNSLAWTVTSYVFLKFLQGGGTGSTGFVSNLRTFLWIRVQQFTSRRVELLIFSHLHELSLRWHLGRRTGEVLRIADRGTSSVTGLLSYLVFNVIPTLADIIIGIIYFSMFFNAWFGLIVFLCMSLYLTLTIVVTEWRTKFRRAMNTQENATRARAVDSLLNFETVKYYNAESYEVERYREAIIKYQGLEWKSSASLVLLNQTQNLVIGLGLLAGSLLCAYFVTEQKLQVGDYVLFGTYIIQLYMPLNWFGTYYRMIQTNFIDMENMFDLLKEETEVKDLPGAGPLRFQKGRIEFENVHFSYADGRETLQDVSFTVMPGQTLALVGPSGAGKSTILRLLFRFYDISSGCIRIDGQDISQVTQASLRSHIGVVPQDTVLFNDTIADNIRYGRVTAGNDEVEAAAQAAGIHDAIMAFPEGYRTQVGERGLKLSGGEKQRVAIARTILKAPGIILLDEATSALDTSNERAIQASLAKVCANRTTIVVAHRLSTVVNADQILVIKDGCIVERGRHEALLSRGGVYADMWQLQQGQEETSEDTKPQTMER
Experiment [16] can be described thus: promoters of myeloid differentiation in arrested cells, primary screen, cell-based, GFP/MAC1 double positive, flow cytometry, validation set (AID 588685;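 active = differentiation response of at least 50%, scaled between solvent and reference control, from cells with both markers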;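 note: compound exposure lasts four days before antibody staining and flow analysis; 0% = DMSO wells and 100% = 5 µM fulvestrant positive control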). The following applies: ER-HoxA9 marrow cells, stronger effect = higher value, normalized: vehicle 0, fulvestrant 100.

Inconclusive results are not listed. The source made the active and inactive calls.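 Rule for the calls, unless noted: active = percent response above a set limit, the screen-wide mean plus 3 SD (cut at about 130% in these data); inactive = the rest.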

Beta-adrenergic receptor kinase 1 (Homo sapiens), sequence (P25098 whole entry, looked up): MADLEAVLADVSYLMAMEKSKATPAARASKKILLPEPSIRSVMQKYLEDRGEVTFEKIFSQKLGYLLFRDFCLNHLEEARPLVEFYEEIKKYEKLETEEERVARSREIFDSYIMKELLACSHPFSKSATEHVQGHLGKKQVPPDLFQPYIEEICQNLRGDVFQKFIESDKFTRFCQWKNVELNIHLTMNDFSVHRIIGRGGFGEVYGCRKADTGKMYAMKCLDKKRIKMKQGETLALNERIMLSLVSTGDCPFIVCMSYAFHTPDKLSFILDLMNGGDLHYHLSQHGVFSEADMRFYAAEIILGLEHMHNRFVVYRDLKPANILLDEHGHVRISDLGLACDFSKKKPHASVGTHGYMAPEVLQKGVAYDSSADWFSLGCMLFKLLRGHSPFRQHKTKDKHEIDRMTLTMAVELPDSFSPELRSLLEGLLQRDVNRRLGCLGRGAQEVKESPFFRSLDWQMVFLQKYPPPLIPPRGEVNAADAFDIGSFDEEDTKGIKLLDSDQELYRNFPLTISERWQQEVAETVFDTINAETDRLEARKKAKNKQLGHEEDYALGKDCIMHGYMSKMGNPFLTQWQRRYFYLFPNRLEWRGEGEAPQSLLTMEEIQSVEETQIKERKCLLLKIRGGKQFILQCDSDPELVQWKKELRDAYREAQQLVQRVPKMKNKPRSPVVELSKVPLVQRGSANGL
AP-2 complex subunit beta (Homo sapiens), sequence (P63010 whole entry, looked up, the tested form may be a part, one chain of several): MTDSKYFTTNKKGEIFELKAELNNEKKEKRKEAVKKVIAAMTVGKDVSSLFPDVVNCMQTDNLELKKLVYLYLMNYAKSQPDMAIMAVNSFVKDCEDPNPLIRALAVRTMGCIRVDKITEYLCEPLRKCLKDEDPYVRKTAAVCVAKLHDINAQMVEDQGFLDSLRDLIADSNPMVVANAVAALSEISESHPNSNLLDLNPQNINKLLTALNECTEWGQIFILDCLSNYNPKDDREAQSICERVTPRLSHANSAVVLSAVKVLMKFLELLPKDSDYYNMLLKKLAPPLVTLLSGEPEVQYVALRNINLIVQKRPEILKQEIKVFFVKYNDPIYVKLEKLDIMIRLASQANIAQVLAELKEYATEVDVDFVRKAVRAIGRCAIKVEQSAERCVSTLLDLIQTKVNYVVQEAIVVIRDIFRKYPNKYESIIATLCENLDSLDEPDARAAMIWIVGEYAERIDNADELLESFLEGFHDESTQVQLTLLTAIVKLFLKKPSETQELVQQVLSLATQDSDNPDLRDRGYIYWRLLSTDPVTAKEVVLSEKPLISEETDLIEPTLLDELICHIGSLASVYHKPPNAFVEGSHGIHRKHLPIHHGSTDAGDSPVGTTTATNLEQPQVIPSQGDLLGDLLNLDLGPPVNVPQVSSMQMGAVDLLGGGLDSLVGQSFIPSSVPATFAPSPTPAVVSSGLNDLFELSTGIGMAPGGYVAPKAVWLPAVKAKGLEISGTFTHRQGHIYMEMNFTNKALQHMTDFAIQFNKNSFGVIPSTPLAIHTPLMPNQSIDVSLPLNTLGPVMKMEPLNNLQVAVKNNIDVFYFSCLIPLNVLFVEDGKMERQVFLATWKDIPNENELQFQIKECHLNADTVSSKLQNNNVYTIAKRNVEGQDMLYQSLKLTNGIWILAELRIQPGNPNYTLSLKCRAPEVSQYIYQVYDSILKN

Take `CC1(C)[C@@H](O)CC[C@]2(C)[C@H]3C(=O)C=C4[C@@H]5C[C@@](C)(C(=O)O)CC[C@]5(C)CC[C@@]4(C)[C@]3(C)CC[C@@H]12`: the percent of DMSO control GFP in experiment [1] was 98.8% (inactive). For the same molecule, the values for the GFP response vs DMSO in [2] and in experiment [4] were 100% (inactive) and 112% (inactive), respectively. Moreover, in experiment [3], the percent response of DMSO control is 89.6% (inactive). The GFP response, % of DMSO in experiment [5] was 91% (inactive). Besides, the double positive events in experiment [6] worked out at 64.3%. Besides, in [6], the vesicle binding response was 698% (inactive). Also, the inhibition is 13% (inactive) in [7], -5.72% (inactive) in experiment [11] and 15% (inactive) in [15]. Also, the superoxide response (% of plate) in [8] was 82.7% (inactive). The aptamer binding inhibition in [9] is 7% (inactive). Further, the response in [10] is 7.4% (inactive); in experiment [12], 0.36% (inactive). Besides, the binding (% of control) in experiment [13] was 97.6% (inactive). For the same molecule, in [14], the efflux inhibition (fraction of control) is 0.11 (inactive). For the same molecule, in [16], the differentiation response is 16.9% (inactive).

For `O=c1c2[nH]c3ccccc3c2ncn1CCC1=CCCCC1`, in [1], the percent of DMSO control GFP was 91.7% (inactive). The GFP response vs DMSO in [2] was 127% (inactive); in experiment [4] it was 82% (inactive). In addition, the percent response of DMSO control in experiment [3] was 103% (inactive). Further, the GFP response, % of DMSO in [5] was 89.6% (inactive). Besides, the double positive events in experiment [6] was 62.1%. For the same molecule, the vesicle binding response in experiment [6] is 149% (inactive). Further, the inhibition in [7] was 14.2% (inactive); in experiment [11] it was -5.27% (inactive); in experiment [15], 13% (inactive). The superoxide response (% of plate) in [8] is 95.4% (inactive). Moreover, the aptamer binding inhibition in experiment [9] is -3% (inactive). The values for the response in [10] and in experiment [12] were -1.85% (inactive) and 0.28% (inactive), respectively. For the same molecule, the binding (% of control) in experiment [13] was 101% (inactive). Moreover, the efflux inhibition (fraction of control) in [14] is 0.01 (inactive). The differentiation response in experiment [16] was 1.64% (inactive).

For `COc1ccc2[nH]c3c(=O)n(/N=C/[C@H]4C(C)C=C(C)CC4C)c(=O)[nH]c3c2c1` (stereo not given in full), the percent of DMSO control GFP in experiment [1] was 99.9% (inactive). Also, the GFP response vs DMSO in experiment [2] was 109% (inactive); in experiment [4], 107% (inactive). Moreover, the percent response of DMSO control in experiment [3] was 92% (inactive). Further, the GFP response, % of DMSO in [5] was 102% (inactive). For the same molecule, in experiment [6], the double positive events was determined as 57.4%. In addition, in experiment [6], the vesicle binding response is 6260% (inactive). The inhibition in experiment [7] was 6.4% (inactive); in experiment [11], 32.4% (inactive); in [15], 1% (inactive). In addition, the superoxide response (% of plate) in experiment [8] was 95.3% (inactive). For the same molecule, in experiment [9], the aptamer binding inhibition was 3% (inactive). In addition, the response in experiment [10] was 5.28% (inactive); in experiment [12], -6.18% (inactive). Also, in experiment [13], the binding (% of control) was 98.7% (inactive). In experiment [14], the efflux inhibition (fraction of control) is 0.22 (inactive). Besides, the differentiation response in experiment [16] is -28% (inactive).

`COc1ccccc1OCC(=O)O`: the percent of DMSO control GFP in experiment [1] is 96.3% (inactive). For the same molecule, the results for the GFP response vs DMSO in experiment [2] and in experiment [4] were 107% (inactive) and 122% (inactive), respectively. In addition, the percent response of DMSO control in experiment [3] is 98.6% (inactive). In addition, in experiment [5], the GFP response, % of DMSO is 103% (inactive). In experiment [6], this molecule registered a double positive events of 61.5%. In addition, in [6], the vesicle binding response is 167% (inactive). The values for the inhibition in experiment [7], in [11] and in [15] were 3.67% (inactive), -3.11% (inactive) and 6% (inactive), respectively. Moreover, in [8], the superoxide response (% of plate) was 106% (inactive). The aptamer binding inhibition in experiment [9] was -3% (inactive). Moreover, the response in experiment [10] was -4.79% (inactive); in experiment [12] it was -0.38% (inactive). For the same molecule, in experiment [13], the binding (% of control) was 99.3% (inactive). In addition, the efflux inhibition (fraction of control) in experiment [14] is -0.06 (inactive). For the same molecule, in experiment [16], the differentiation response is -26.4% (inactive).

As for `COc1ccc(C(=O)Nc2ncc3c(n2)CC(C)CC3=O)cc1` (stereo not given), the percent of DMSO control GFP in [1] was 98% (inactive). The GFP response vs DMSO in experiment [2] was 105% (inactive); in experiment [4] it was 110% (inactive). In addition, in [3], the percent response of DMSO control was 105% (inactive). In [5], the GFP response, % of DMSO was 104% (inactive). Moreover, the double positive events in experiment [6] is 48.3%. Besides, in experiment [6], the vesicle binding response is 83.7% (inactive). The inhibition in [7] was -12.7% (inactive); in [11], 61.9% (active); in experiment [15], 15% (inactive). Moreover, the superoxide response (% of plate) in [8] was 99.5% (inactive). The aptamer binding inhibition in experiment [9] was -2% (inactive). The results for the response in experiment [10] and in [12] were 2.81% (inactive) and -6.31% (inactive), respectively. Besides, in experiment [13], the binding (% of control) was 95.3% (inactive). Besides, in experiment [14], the efflux inhibition (fraction of control) was 0.01 (inactive). The differentiation response in experiment [16] is -7.2% (inactive).

The term inhibition denotes the change of the read-out against control, counted positive when it falls.
